Potency and max activation data for 14 compounds are collected here from PubChem BioAssay (Tox21).

A short description of assay [1]: Caspase-3/7 induction in HepG2 cells by small molecules, qHTS assay (AID 1346978). Note: nearly all actives have a fitted effect of over 15% in size. In a few lines:
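Caspase-3/7 induction was measured by Caspase-Glo 3/7 luminescence (30 min, room temperature) after a 17 hr compound exposure of wild-type HepG2 cells seeded at 2,000 per well and pre-incubated 5 hr.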

A short description of assay [2]: Caspase-3/7 induction in CHO-K1 cells by small molecules, qHTS cell viability counter screen (AID 1346979). Note: nearly all actives have a fitted effect of over 35% in size. Note: potency is the fitted concentration of half-maximal effect. In a few lines:
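Wild-type CHO-K1 cells were seeded at 1,500 per well, rested 5hr at 37 C, then exposed to compounds in DMSO. After 16hr, CellTiter-Fluor reagent was added and fluorescence read 1hr later as the viability measure.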
For orientation: Quantitative high-throughput screening tests each substance at several concentrations.

Assay [3] in a line: Caspase-3/7 induction in CHO-K1 cells by small molecules, qHTS assay (AID 1346980). Note: nearly all actives have a fitted effect of over 15% in size. In a few lines:
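Luminescent Caspase-Glo 3/7 read (30min, room temperature) quantified apoptosis induction. Cells were wild-type CHO-K1, treated with compound for 17hr at 37 C and 5% CO2.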

Assay [4] in a line: Caspase-3/7 induction in HepG2 cells by small molecules, qHTS cell viability counter screen (AID 1346981). Note: nearly all actives have a fitted effect of over 30% in size. Note: potency is the fitted concentration of half-maximal effect. In a few lines:
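CellTiter-Fluor fluorescence measured viability in the same wells used for Caspase-Glo 3/7. HepG2 (wild type) at 2,000 cells/well were pre-incubated 5 hr, dosed, and given reagent at 16 hr, with 1 hr further at 37C.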

For assay [5], the target named is Nuclear receptor subfamily 1 group I member 2 (Homo sapiens) (UniProt O75469). Briefly: Human pregnane X receptor (PXR) small molecule agonists, qHTS assay (AID 1346982). Note: nearly all actives have a fitted effect of over 35% in size. Note: potency is the fitted concentration of half-maximal effect. In a few lines:
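Agonist mode: luminescence from ONE-Glo after 24 h compound exposure at 37C in HepG2 cells carrying hPXR-responsive CYP3A4 luciferase, plated in charcoal-stripped serum medium 5 h beforehand.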

The target of assay [6] is Cytochrome P450 2D6 (Homo sapiens) (UniProt P10635). Briefly: Cytochrome P450 Family 2 Subfamily D Member 6 (CYP2D6) small molecule antagonists: luciferase reporter qHTS assay (AID 1671196). Note: nearly all actives have a fitted effect of over 50% in size. Note: potency is the fitted concentration of half-maximal effect. In a few lines: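 CYP2D6 activity was followed as luminescence from its luciferin product after a 1 h NADPH-driven reaction at room temperature. Enzyme-substrate mix and compound were pre-incubated for 10 min, and the signal was read 20 min after adding detection reagent.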
Cytochrome P450 2D6 (Homo sapiens), sequence (P10635 whole entry, looked up): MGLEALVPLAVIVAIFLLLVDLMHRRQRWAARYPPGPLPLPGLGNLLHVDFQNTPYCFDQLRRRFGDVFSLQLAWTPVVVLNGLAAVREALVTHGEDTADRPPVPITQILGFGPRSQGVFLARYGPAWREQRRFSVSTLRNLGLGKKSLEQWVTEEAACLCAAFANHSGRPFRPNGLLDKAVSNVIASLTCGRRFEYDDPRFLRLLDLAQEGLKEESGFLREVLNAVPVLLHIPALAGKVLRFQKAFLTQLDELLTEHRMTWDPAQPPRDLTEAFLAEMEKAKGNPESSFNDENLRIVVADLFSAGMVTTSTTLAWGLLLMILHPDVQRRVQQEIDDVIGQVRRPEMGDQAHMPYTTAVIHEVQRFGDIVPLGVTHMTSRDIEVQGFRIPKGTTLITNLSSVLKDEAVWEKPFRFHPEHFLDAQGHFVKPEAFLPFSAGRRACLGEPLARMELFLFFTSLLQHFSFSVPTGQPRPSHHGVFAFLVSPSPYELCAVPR
For orientation: Reporter assays use an easily measured gene product as a stand-in for the process of interest.

The target in assay [7] is Cytochrome P450 2C19 (Homo sapiens) (UniProt P33261). Briefly: Cytochrome P450 Family 2 Subfamily C Member 19 (CYP2C19) small molecule antagonists: luciferase reporter qHTS assay (AID 1671197). Note: nearly all actives have a fitted effect of over 65% in size. Note: potency is the fitted concentration of half-maximal effect. Summed up: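 Enzyme-substrate mix with proluciferin substrate (P450-Glo CYP2C19 system) preincubated with compounds 10 min at room temperature; NADPH regeneration solution added, 37C for 1 h; detection reagent stops reaction, luminescence read after 20 min. Ketoconazole positive control.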
Cytochrome P450 2C19 (Homo sapiens), sequence (P33261 whole entry, looked up): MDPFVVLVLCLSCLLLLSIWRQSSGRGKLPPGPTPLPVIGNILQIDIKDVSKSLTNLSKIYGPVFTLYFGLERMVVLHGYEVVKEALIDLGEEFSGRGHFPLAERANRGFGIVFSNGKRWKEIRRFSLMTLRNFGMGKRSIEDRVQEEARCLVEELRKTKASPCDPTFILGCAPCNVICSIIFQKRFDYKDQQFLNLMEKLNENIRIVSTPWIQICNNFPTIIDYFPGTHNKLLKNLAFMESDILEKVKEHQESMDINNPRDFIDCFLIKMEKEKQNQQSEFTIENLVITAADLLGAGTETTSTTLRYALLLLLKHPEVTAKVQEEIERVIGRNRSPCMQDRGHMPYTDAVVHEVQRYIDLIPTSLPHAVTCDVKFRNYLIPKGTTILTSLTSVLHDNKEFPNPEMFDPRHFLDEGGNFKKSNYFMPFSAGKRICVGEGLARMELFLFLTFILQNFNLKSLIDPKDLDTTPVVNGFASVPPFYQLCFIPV

The target of assay [8] is Cytochrome P450 2C9 (Homo sapiens) (UniProt P11712). The assay can be described thus: Cytochrome P450 Family 2 Subfamily C Member 9 (CYP2C9) small molecule antagonists: luciferase reporter qHTS assay (AID 1671198). Note: nearly all actives have a fitted effect of over 50% in size. Note: potency is the fitted concentration of half-maximal effect. In a few lines:
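Enzyme-substrate mix preincubated with compound 10 min at room temperature; reaction started with NADPH regeneration solution, 1 h 37C. Luminescent luciferin product read after 20 min detection reagent.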

Assay [9] concerns the target Voltage-gated inwardly rectifying potassium channel KCNH2 (Homo sapiens) (UniProt Q12809). The assay can be described thus: Human Ether-a-go-go-Related Gene (hERG) channel small molecule antagonists: fluorescence cell-based qHTS assay (AID 1671200). Note: nearly all actives have a fitted effect of over 50% in size. Note: potency is the fitted concentration of half-maximal effect. In a few lines:
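U2OS cells expressing the channel were plated at 1000 cells/well, incubated overnight at 37 C, then loaded with FluxOR II thallium-sensitive dye for 1 h at room temperature in the dark, with a further 10 min at room temperature before stimulation.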

For assay [10], the target named is Cytochrome P450 3A4 (Homo sapiens) (UniProt P08684). Briefly: Cytochrome P450 Family 3 Subfamily A Member 4 (CYP3A4) small molecule antagonists: luciferase reporter qHTS assay (AID 1671201). Note: nearly all actives have a fitted effect of over 50% in size. Note: potency is the fitted concentration of half-maximal effect. In a few lines:
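P450-Glo CYP3A4 system with proluciferin substrate; compounds preincubated 10 min RT with enzyme-substrate mix, then NADPH regeneration added for 1 h RT. Detection reagent 20 min, luminescence read as relative luminescence units.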

The target in assay [11] is Cytochrome P450 1A2 (Homo sapiens) (UniProt P05177). The assay can be described thus: Cytochrome P450 Family 1 Subfamily A Member 2 (CYP1A2) small molecule antagonists: luciferase reporter qHTS assay (AID 1671199). Note: nearly all actives have a fitted effect of over 50% in size. Note: potency is the fitted concentration of half-maximal effect. Summed up:
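Luminescence from luciferin formed by CYP1A2 from a proluciferin substrate, read 20 min after detection reagent. Compound was pre-incubated 10 min with enzyme-substrate, and reaction started with NADPH regeneration solution for 1 h at room temperature; furafylline control.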

For assay [12], the target named is Nuclear receptor subfamily 1 group I member 2 (Rattus norvegicus) (UniProt Q9R1A7). Briefly: Rat pregnane X receptor (rPXR) activation by small molecules, qHTS assay (AID 1346983). Note: nearly all actives have a fitted effect of over 20% in size. The following applies: rPXR luciferase reporter cells, One-Glo luminescence, 24 h; max activation: stronger effect = higher value. In a few lines: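 Luminescent readout (One-Glo luciferase, 30 min room temperature) followed 24 hr compound treatment at 37 C of rPXR cells plated 2,000 per well and preincubated 5hr; qHTS format with compounds delivered in DMSO.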
Nuclear receptor subfamily 1 group I member 2 (Rattus norvegicus), sequence (Q9R1A7 whole entry, looked up): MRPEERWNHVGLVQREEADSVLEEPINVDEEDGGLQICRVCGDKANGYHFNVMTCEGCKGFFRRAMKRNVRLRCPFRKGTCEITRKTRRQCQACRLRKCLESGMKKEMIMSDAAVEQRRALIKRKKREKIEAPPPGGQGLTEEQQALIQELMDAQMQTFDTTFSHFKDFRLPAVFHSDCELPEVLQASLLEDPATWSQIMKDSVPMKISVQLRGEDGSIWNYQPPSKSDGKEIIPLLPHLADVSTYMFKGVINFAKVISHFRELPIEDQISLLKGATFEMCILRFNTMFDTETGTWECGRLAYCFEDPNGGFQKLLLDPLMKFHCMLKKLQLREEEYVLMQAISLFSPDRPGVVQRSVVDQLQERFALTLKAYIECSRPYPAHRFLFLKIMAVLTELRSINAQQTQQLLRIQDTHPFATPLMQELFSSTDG

Assay [13] deals with Nuclear receptor subfamily 1 group I member 2 (Homo sapiens) (UniProt O75469). Briefly: CYP3A4 induction through human pregnane X receptor (PXR) by small molecules, qHTS assay (AID 1346984). Note: nearly all actives have a fitted effect of over 40% in size. In a few lines:
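Read-out is luminescence after One-Glo addition, following a 3 hr, 37C incubation with Luciferin-IPA CYP3A4 substrate (3uM final). Before that, compounds were on DPX-2 cells (HepG2 co-transfected with PXR element plus CYP3A4-promoter luciferase) for 24 hr at 37C.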

Assay [14] has the same target. The assay can be described thus: Human pregnane X receptor (PXR) activation by small molecules, qHTS assay (AID 1346985). Note: nearly all actives have a fitted effect of over 40% in size. Summed up: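 DPX-2 cells (HepG2 co-transfected with a PXR response element and a CYP3A4-promoter luciferase construct) were seeded at 2,000 per well, rested 5 hr at 37C, then exposed to DMSO-dissolved compounds for 24 hr. Activation was read as luciferase luminescence.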

“And” between values parts separate entries of the source, which are not always exact repeats. Equal entries are not always repeated. Records with an inconclusive call do not appear. Some compounds were tested as several samples or in several runs, with calls that do not always agree. The source made the active and inactive calls. Calls come from the whole dose curve; as a rule, active = well fitted curve in the direction sought with a large enough effect in the repeat runs; inconclusive = weak or mixed curves; inactive = no such curve, though single readings can be large; an effect the other way counts as inactive or inconclusive.
% is set by controls: 0 for no effect and ±100 for the full control effect.

Cytochrome P450 2C9 (Homo sapiens), sequence (P11712 whole entry, looked up): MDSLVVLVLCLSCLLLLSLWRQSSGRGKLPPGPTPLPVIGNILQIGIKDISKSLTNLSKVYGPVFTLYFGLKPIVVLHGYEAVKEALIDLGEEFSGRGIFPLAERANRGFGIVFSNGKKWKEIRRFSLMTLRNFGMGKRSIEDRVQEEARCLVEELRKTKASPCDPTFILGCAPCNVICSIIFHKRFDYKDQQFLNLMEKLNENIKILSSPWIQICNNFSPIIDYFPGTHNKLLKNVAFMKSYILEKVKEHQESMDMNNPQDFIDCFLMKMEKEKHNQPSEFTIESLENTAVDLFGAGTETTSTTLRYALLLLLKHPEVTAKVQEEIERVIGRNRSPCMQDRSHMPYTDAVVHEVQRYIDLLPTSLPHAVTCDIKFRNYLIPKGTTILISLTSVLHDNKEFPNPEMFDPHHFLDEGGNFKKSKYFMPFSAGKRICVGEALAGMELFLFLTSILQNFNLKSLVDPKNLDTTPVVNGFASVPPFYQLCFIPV
Nuclear receptor subfamily 1 group I member 2 (Homo sapiens), sequence (O75469 whole entry, looked up): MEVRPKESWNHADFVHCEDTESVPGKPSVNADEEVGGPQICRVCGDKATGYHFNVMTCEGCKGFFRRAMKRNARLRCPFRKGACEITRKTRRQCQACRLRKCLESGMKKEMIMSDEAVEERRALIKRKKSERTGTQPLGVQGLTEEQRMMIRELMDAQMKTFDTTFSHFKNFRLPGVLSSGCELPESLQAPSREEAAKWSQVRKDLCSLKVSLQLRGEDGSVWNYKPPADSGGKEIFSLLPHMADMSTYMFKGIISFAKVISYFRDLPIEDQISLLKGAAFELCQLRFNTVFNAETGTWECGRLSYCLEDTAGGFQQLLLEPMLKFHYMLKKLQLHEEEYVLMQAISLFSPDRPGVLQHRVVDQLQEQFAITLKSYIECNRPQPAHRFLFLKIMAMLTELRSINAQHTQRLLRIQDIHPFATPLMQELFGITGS
Cytochrome P450 1A2 (Homo sapiens), sequence (P05177 whole entry, looked up): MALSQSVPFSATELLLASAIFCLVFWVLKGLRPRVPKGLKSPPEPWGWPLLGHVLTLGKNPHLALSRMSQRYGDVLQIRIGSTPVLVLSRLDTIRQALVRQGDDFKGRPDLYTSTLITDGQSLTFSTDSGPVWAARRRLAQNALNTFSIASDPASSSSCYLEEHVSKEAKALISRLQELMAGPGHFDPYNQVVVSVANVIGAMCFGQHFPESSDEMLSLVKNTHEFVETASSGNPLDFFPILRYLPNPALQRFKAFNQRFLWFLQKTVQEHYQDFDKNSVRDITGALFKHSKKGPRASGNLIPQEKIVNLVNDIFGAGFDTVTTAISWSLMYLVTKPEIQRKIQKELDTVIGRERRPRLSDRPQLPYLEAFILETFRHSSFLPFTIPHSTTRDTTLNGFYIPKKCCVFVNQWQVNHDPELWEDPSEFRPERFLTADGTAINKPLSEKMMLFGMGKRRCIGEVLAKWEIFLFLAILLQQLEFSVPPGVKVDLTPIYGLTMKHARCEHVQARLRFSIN
Cytochrome P450 3A4 (Homo sapiens), sequence (P08684 whole entry, looked up): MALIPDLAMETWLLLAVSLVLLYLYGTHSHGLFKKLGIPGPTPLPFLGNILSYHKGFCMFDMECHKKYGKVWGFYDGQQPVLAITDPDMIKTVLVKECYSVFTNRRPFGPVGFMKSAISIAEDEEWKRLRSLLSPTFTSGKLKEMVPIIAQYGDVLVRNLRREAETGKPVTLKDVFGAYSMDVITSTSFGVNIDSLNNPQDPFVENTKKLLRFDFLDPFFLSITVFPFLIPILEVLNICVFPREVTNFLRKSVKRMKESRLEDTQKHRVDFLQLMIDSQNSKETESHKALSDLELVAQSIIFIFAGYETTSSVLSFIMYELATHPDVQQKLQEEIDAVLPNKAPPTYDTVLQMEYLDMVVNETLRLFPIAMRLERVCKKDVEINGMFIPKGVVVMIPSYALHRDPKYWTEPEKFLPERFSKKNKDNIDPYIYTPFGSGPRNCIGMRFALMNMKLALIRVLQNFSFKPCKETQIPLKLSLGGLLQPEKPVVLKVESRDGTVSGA
Voltage-gated inwardly rectifying potassium channel KCNH2 (Homo sapiens), sequence (Q12809 whole entry, looked up): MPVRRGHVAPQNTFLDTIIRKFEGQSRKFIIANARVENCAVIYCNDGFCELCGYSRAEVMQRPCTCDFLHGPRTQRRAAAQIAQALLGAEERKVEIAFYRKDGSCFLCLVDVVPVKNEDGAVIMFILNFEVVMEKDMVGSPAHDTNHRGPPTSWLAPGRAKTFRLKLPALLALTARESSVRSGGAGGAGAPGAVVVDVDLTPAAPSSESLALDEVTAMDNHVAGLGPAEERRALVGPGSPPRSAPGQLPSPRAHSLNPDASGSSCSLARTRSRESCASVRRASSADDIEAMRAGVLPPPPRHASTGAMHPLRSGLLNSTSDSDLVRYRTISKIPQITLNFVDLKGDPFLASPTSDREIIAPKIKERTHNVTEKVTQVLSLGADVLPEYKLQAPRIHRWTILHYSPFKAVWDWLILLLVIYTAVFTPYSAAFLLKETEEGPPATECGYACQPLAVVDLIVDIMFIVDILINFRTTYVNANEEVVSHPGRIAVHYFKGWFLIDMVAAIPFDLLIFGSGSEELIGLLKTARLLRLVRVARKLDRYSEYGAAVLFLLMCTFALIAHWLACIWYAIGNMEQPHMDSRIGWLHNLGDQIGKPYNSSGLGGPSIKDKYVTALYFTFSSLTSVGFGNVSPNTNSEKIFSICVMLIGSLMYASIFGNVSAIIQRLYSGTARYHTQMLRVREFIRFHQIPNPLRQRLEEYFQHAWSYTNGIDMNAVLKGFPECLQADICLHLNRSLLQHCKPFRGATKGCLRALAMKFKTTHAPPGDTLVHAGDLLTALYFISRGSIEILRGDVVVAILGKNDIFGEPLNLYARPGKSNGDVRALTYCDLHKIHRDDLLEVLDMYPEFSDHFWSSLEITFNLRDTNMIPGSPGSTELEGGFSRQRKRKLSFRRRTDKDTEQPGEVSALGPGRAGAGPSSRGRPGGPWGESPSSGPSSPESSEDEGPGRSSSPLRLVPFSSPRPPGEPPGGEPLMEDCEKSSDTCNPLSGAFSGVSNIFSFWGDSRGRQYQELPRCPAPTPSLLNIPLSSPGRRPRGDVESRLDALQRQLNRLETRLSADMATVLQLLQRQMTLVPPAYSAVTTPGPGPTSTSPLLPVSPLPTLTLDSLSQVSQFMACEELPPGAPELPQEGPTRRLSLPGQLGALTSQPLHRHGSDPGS

For `COC(=O)c1ccc(C)cc1`, the Potency result in [1], in [2], in [3], in [4], in assay [5] and in [6] was “inactive” in each case. Moreover, the Potency entry in [7], in assay [8], in assay [9] and in assay [10] was “inactive” throughout.

For the compound `O=C(O)CCCC(=O)O`, the Potency entry in assay [1], in assay [2], in assay [3], in [4], in [5] and in assay [9] was “inactive” in each case. In assay [10], the Potency entry was “inactive”. The Potency in assay [6] was 22 µM (active) and inactive; in assay [7], 22 µM (active) and inactive; in assay [8], 39.2 µM (active) and inactive; in [11], 34.9 µM (active) and inactive.

Turning to `Cc1ccc(C(C)(C)C)c(O)c1`, the Potency in assay [2] was 66.4 µM (active); in assay [7] it was 30.7 µM (active) and 39.9 µM (active); in assay [8], 34.4 µM (active) and 71 µM (active); in assay [11] it was 71 µM (active). Moreover, the Potency entry in [3], in [4], in [5], in [6], in [9] and in assay [10] was “inactive” each time.

On to `CC1=CC(C)(C)Nc2ccccc21`, for which the Potency result in assay [1], in [2], in assay [3], in assay [4], in assay [6] and in assay [11] was “inactive” in each case. Besides, in assay [9], the Potency result was “inactive”. The Potency in assay [5] is 8.41 µM (active); in assay [7], 75.6 µM (active); in assay [8], 12.3 µM (active); in assay [10] it was 2.75 µM (active).

Take `ClC/C=C/CCl`: the Potency result in [1], in assay [2], in assay [3], in assay [4], in assay [5] and in [7] was “inactive” each time. Further, the Potency entry in [8], in assay [11], in assay [9] and in [10] was “inactive” in each case. The Potency in [6] is 62.8 µM (active) and inactive.

Consider `Nc1ccc2c(c1)C(=O)c1ccccc1C2=O`, for which the Potency result in [1], in [3] and in assay [9] was “inactive” in each case. In addition, the Potency is 53.5 µM (active) and 54.5 µM (active) in assay [2]; 30.1 µM (active) in assay [4]; 190 nM (active) and 486 nM (active) in assay [5]; 8.78 µM (active) and 35.6 µM (active) in [7]; 19.6 µM (active) and 22.4 µM (active) in [8]; 220 nM (active) and 252 nM (active) in assay [11]. Further, the Potency in assay [10] was 1.24 µM (active) and 1.78 µM (active).

On to `c1ccc2c(c1)[nH]c1ccccc12`, for which the Potency result in [1], in assay [2], in assay [3], in assay [4], in [8] and in assay [9] was “inactive” each time. In assay [10], the Potency entry was “inactive”. In addition, the Potency in assay [5] was 47.7 µM (active) and 61.1 µM (active); in assay [6], 39.2 µM (active) and inactive; in [7] it was 7.83 µM (active) and 7.96 µM (active); in [11], 2.21 µM (active) and 2.24 µM (active).

Regarding `Cc1ccc([N+](=O)[O-])c(C)c1`, the Potency entry in assay [1], in assay [2], in assay [3], in [4], in [5] and in [6] was “inactive” in each case. Besides, the Potency entry in [8], in assay [11], in assay [9] and in assay [10] was “inactive” each time. Besides, in assay [7], the Potency was 8.94 µM (active) and inactive.

For `C1CN(SSN2CCOCC2)CCO1`, the Potency result in assay [1], in assay [4], in assay [9] and in assay [10] was “inactive” throughout. The Potency is 30.3 µM (active) and 48.6 µM (active) in [2]; 61.1 µM (active) in assay [5]; 78.9 µM (active) and 31.7 µM (active) in assay [6]; 35.2 µM (active) and 35.6 µM (active) in assay [7]; 39.5 µM (active) and 28.3 µM (active) in [8]; 62.6 µM (active) and 39.9 µM (active) in assay [11].

On to `OCCNCCO`, for which the Potency entry in [1], in assay [2], in assay [3], in assay [4], in [6] and in assay [7] was “inactive” each time. Moreover, the Potency entry in [9] and in [10] was “inactive” throughout. The Potency in assay [5] was 54.5 µM (active) and inactive.

In the case of `Cc1ccc(/C(=C\CN2CCCC2)c2ccccn2)cc1`, the Potency result in assay [1], in [2], in assay [3], in assay [4], in assay [5] and in [13] was “inactive” throughout. In addition, the Potency result in assay [14], in assay [7], in [8], in assay [11] and in assay [10] was “inactive” in each case. Moreover, the max activation in assay [12] was -1.02% (inactive). For the same compound, the Potency in [9] is 18.3 µM (active) and 10.7 µM (active).

Turning to `CC(C)[C@@H]1CC[C@@H](C)CC1=O`, the Potency entry in [1], in [2], in assay [3], in assay [4], in [5] and in assay [13] was “inactive” in each case. Besides, the Potency result in assay [14], in assay [6], in [8], in [9] and in assay [10] was “inactive” throughout. For the same compound, the max activation in assay [12] is -3.74% (inactive). Besides, the Potency is 31.7 µM (active) and inactive in assay [7]; 30.9 µM (active) in assay [11].

On to `O=C1OC2(c3ccccc31)c1cc(I)c(O)c(I)c1Oc1c2cc(I)c(O)c1I`, for which the Potency result in [1], in assay [3], in assay [5] and in [9] was “inactive” each time. Also, the Potency in [2] is 10.5 µM (active) [middle of 4 runs]; in assay [4], 13.3 µM (active) [middle of 4 runs]; in assay [6] it was 28.3 µM (active) and 36 µM (active); in assay [7] it was 56.5 µM (active) and 18 µM (active) and 5.43 µM (active).

Take `[Na+]`: the Potency result in assay [1], in assay [2], in assay [3], in assay [4], in [5] and in assay [6] was “inactive” throughout. Moreover, the Potency result in assay [8], in assay [9] and in assay [10] was “inactive” throughout.
